What all share (assay): PBM binding z-score (relative to random genomic background probes); higher = stronger binding; sequences stand for … in GC…GCGATTGACAGCGTAGAATGAAGG
The test system of assay [1] is FXR:RXRa (NR concentration 270 nM, RXRa partner concentration 90 nM). The gist of the method: (§1)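 Custom Agilent 4×180K protein-binding microarrays carried double-stranded probes. Their 34-nt variable regions held direct-repeat seeds, single-nucleotide variants, half-site ablations and random human genomic background sequences. Arrays were incubated 1 h with ligand-free nuclear receptor dimers in PBS pH 7.4, 2% milk, 0.02% Triton X-100, 1 mM DTT, 0.2 mg/mL BSA and 0.4 mg/ml salmon testes DNA. Antibodies against each partner (one per run) detected binding, and scanned fluorescence was regression-normalized. Binding z-scores use random background probes as reference.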

Assay [2] has as its system LXRa:RXRa (NR concentration 270 nM, RXRa partner concentration 90 nM). The essentials: as §1
Assay [3] relates to LXRa homodimer (NR concentration 270 nM). The essentials: as §1
For assay [4], the system named is LXRb:RXRa (NR concentration 270 nM, RXRa partner concentration 90 nM). The gist of the method:
as §1

Assay [5] deals with LXRb homodimer (NR concentration 270 nM). The gist of the method: as §1
Assay [6] relates to PPARa:RXRa (NR concentration 270 nM, RXRa partner concentration 90 nM). The gist of the method: as §1
Assay [7] relates to PPARg:RXRa (NR concentration 180 nM, RXRa partner concentration 90 nM). The gist of the method: as §1
The subject of assay [8] is PPARg:RXRa 270nM:90nM, anti-RXR (NR concentration 270 nM, RXRa partner concentration 90 nM). The essentials: as §1
For assay [9], the system named is PPARg:RXRa 30nM:10nM, anti-RXR (NR concentration 30 nM, RXRa partner concentration 10 nM). The gist of the method:
as §1

Assay [10] concerns PPARg:RXRa 90nM:30nM, anti-RXR (NR concentration 90 nM, RXRa partner concentration 30 nM). The essentials:
as §1

As for CCTATTAGTTGACCATAGGGGCAACCGAAGCTCG, the PBM binding z-score in assay [1] came to 0.589; in assay [2], 0.362; in assay [3] it was 0.304; in assay [4], 0.153; in [5], 0.195; in [6], 0.245. Besides, the PBM binding z-score in [7] is 0.395; in assay [8], 0.309; in assay [9], -0.142; in [10] it was 0.113.
As for GCGACTGGAGCATCAGCAGGTTACCATAACTTAA, the PBM binding z-score in assay [1] is -0.588; in [2], -0.33; in assay [3] it was -0.742; in assay [4] it was -0.376; in [5], -1.27; in assay [6] it was 0.165. Moreover, the PBM binding z-score in assay [7] is 0.329; in [8], -0.223; in [9], -0.632; in assay [10], -0.253.
On to ATCTCTAGGTCAAGATAGTTCAGTGAATGCAAAT, for which the PBM binding z-score in assay [1] stood at 3.96; in assay [2], 6.31; in assay [3], 4.48; in assay [4], 3.62; in assay [5] it was 1.93; in assay [6], 4.23. Besides, the PBM binding z-score came to 4.92 in [7], 4.63 in [8], 2.03 in [9] and 3.66 in [10].
Regarding TCATACAGGTAAAAGGTGAAAGTCGGTGTGGTAA, the PBM binding z-score in assay [1] is 1.87; in assay [2], 1.87; in assay [3] it was -0.0272; in assay [4] it was 2.18; in assay [5] it was 0.661; in assay [6], 4.39. For the same sequence, the PBM binding z-score came out at 6.38 in assay [7], 6.45 in assay [8], 5.73 in assay [9] and 7.08 in assay [10].
On to AATACAGGGTCACAAGGCCAGAGTAGGTACGAAT, for which the PBM binding z-score was 6.89 in assay [1]; 5.61 in assay [2]; 1.21 in [3]; 4.47 in assay [4]; 1.18 in assay [5]; 5.99 in assay [6]. Besides, the PBM binding z-score in assay [7] turned out to be 7.38; in assay [8], 6.69; in assay [9] it was 3.96; in assay [10] it was 5.46.
Consider TATAGTTGGTCAAAGGTCACACACTCGAAATGCG, for which the PBM binding z-score was found to be 5.81 in [1]; 6.08 in assay [2]; 3.62 in assay [3]; 5.5 in assay [4]; 2.11 in [5]; 6.7 in assay [6]. Moreover, the PBM binding z-score was determined as 11.4 in assay [7], 9.75 in [8], 9.43 in assay [9] and 10.9 in assay [10].
For TCGAGTAGGTTAGTCGTGGCATTCAGCCAACATA, the PBM binding z-score in assay [1] is -0.318; in assay [2], -0.31; in assay [3], -0.35; in assay [4] it was -0.47; in [5], -1.11; in assay [6] it was 0.293. For the same sequence, the PBM binding z-score in assay [7] is -0.232; in assay [8], 0.763; in assay [9], 1.36; in assay [10], 0.958.
Regarding CCTCGAAGGACAACAGGAGGTCAGAGCTGCCAGA, the PBM binding z-score in assay [1] was 0.962; in [2], 1.97; in [3], 1.73; in assay [4] it was 1.5; in [5] it was -0.405; in [6] it was 2.05. Further, the PBM binding z-score in [7] was 0.581; in [8] it was 0.229; in [9], -0.343; in [10] it was -0.119.
CCTACTGGGCCAACAGGTCATTGATATCAACGTT: the PBM binding z-score in [1] was 1.42; in assay [2], 1.52; in assay [3] it was 1.37; in assay [4], 1.98; in assay [5], -0.204; in [6] it was 3.21. Besides, the PBM binding z-score in assay [7] stood at 4.01; in assay [8] it was 4.41; in assay [9] it was 2.65; in assay [10], 4.24.
In the case of GCTATTAGTTGAAAGGGTAACCGAATGATTCTCG, the PBM binding z-score in assay [1] was -0.0135; in [2] it was 0.398; in [3], 0.254; in assay [4] it was 0.557; in assay [5], -0.148; in assay [6], 1.63. Besides, the PBM binding z-score came out at 1.39 in assay [7], 3.38 in [8], 1.36 in assay [9] and 3.03 in assay [10].
Consider GCGACTGGGGCAAAGCAGGTTACCACAAGGTTGG, for which the PBM binding z-score is 0.61 in assay [1]; -0.0445 in assay [2]; -0.447 in assay [3]; 0.204 in assay [4]; -1.07 in assay [5]; 1.14 in assay [6]. Further, the PBM binding z-score was 1.35 in [7], 1.34 in [8], -0.386 in assay [9] and 0.797 in assay [10].
Regarding GATACAGGGTCAAAGCCAGAGTACGCGTATTGAT, the PBM binding z-score in assay [1] worked out at 7.15; in assay [2], 4.59; in assay [3], 0.214; in assay [4], 3.97; in [5] it was 0.158; in [6], 5.59. For the same sequence, the PBM binding z-score in assay [7] turned out to be 5.42; in assay [8] it was 5.39; in assay [9], 2.26; in assay [10] it was 4.25.

For the origin of these results see the supplement of paper PMC6555819.
